Measurements taken from PubChem BioAssay (NCI).
The panel holds about 83,000 compounds, 20% with a hit somewhere; the sample as a whole holds those more often.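 In brief: 96-well plates, 48 h treatment, single concentration, percent growth endpoint.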 Activity calls are given as the source filed them. Rule for the calls: active = growth percent below 10; inactive = the rest.

How the values were obtained:
Assay in all cases: NCI-60 one-dose screen, 48 h (100 = growth as untreated, 0 = no growth, -100 = all killed)
Conditions in all cases: 10 µM unless noted
SK-MEL-2 melanoma = test system: SK-MEL-2 melanoma
EKVX NSCLC = test system: EKVX NSCLC
SN12C renal = test system: SN12C renal
UO-31 renal = test system: UO-31 renal
TK-10 renal = test system: TK-10 renal
ACHN renal = test system: ACHN renal
CAKI-1 renal = test system: CAKI-1 renal
A498 renal = test system: A498 renal
CCRF-CEM leukemia = test system: CCRF-CEM leukemia
MOLT-4 leukemia = test system: MOLT-4 leukemia

Measured: growth

CCOc1cccc(/C=N/NC(=O)c2cccc(Nc3ccnc(C(F)(F)F)c3)c2)c1O
inactive: SK-MEL-2 melanoma 58.7% | EKVX NSCLC 21.3% | SN12C renal 33.2% | UO-31 renal 17.3% | TK-10 renal 49.5% | ACHN renal 24.4% | CAKI-1 renal 18.3% | A498 renal 61.5% | MOLT-4 leukemia 18.2%
active: CCRF-CEM leukemia 6.39%

COc1cc(OC)c(C(=O)C(CN(C)C)CN(C)C)cc1OC
inactive: SK-MEL-2 melanoma 105% | EKVX NSCLC 20.3% | SN12C renal 107% | UO-31 renal 10.4% | CAKI-1 renal 20.3% | A498 renal 113%
active: TK-10 renal -79.2% | ACHN renal -87.6% | CCRF-CEM leukemia -58.1% | MOLT-4 leukemia -39.8%

COC(=O)c1c2c(c(C)[n+]([O-])c1C)C(=O)C(NCc1ccc(OC)cc1)=CC2=O
active: SN12C renal 0.985% | MOLT-4 leukemia 0.904%
inactive: SK-MEL-2 melanoma 62.3% | EKVX NSCLC 55% | UO-31 renal 65.3% | TK-10 renal 102% | ACHN renal 40.1% | CAKI-1 renal 48.5% | A498 renal 113% | CCRF-CEM leukemia 20.7%

CCN(CC)c1ccc(/C=N/NC(=O)Cc2ccc(Nc3ccnc(C(F)(F)F)c3)cc2)c(O)c1
active: CAKI-1 renal -20.8% | CCRF-CEM leukemia 9.9%
inactive: SK-MEL-2 melanoma 56.1% | EKVX NSCLC 10.5% | SN12C renal 40.3% | UO-31 renal 20.3% | TK-10 renal 35.4% | ACHN renal 19.4% | A498 renal 22% | MOLT-4 leukemia 10.4%

CNC(C)[C@H]1CCC2C3CC=C4C(=O)[C@@H](NC(=O)C=C(C)C)CC[C@]4(C)C3CC[C@@]21C (stereo not given in full)
active: UO-31 renal -35.5% | CAKI-1 renal 3.96% | CCRF-CEM leukemia -20% | MOLT-4 leukemia -55.8%
inactive: SK-MEL-2 melanoma 23.8% | EKVX NSCLC 24.2% | SN12C renal 17% | TK-10 renal 60.1% | ACHN renal 26% | A498 renal 56%

Nc1nc(NC(=O)Nc2ccc(C(=O)O)cc2)nn1-c1ccc(S(N)(=O)=O)cc1
inactive: SK-MEL-2 melanoma 110% | EKVX NSCLC 105% | SN12C renal 89.5% | UO-31 renal 80.7% | TK-10 renal 106% | ACHN renal 99.6% | CAKI-1 renal 90.3% | A498 renal 90.6% | CCRF-CEM leukemia 99.4% | MOLT-4 leukemia 93.1%

Clc1ccccc1-c1cnn2cc(-c3ccccc3)cnc12
inactive: SK-MEL-2 melanoma 101% | EKVX NSCLC 83.3% | SN12C renal 79.5% | UO-31 renal 84.6% | TK-10 renal 89.1% | ACHN renal 74.1% | CAKI-1 renal 81.4% | A498 renal 72% | CCRF-CEM leukemia 89.2% | MOLT-4 leukemia 83.7%

CCOC(=O)c1c(C)nc2c(c1N)CC(=O)N2Cc1ccc(OC)cc1
inactive: SK-MEL-2 melanoma 51.2% | EKVX NSCLC 47.7% | SN12C renal 41.1% | UO-31 renal 33.8% | ACHN renal 28.4% | CAKI-1 renal 76.4% | A498 renal 63.5% | CCRF-CEM leukemia 117% | MOLT-4 leukemia 90.3%
active: TK-10 renal 0.0562%

COc1cc2nc3sc(C(=O)Nc4ccc(C(=O)OC(C)C)cc4)c(C(=O)Nc4ccc(Cl)cc4C)n3c(=O)c2cc1OC
inactive: SK-MEL-2 melanoma 110% | EKVX NSCLC 77.2% | SN12C renal 102% | ACHN renal 97% | CAKI-1 renal 42.7% | A498 renal 56.7% | CCRF-CEM leukemia 23.6% | MOLT-4 leukemia 52.8%
active: UO-31 renal -5.58% | TK-10 renal 6.58%

COc1ccc2c(c1)c(/C(O)=C1\COC(=O)C1=O)cn2Cc1ccc(F)cc1
inactive: SK-MEL-2 melanoma 85.5% | EKVX NSCLC 106% | SN12C renal 92.9% | UO-31 renal 72.9% | TK-10 renal 119% | ACHN renal 103% | CAKI-1 renal 125% | A498 renal 91.5% | CCRF-CEM leukemia 76.7% | MOLT-4 leukemia 112%

CN1CCN(Cc2ccc(NC(=O)c3cncc(C#Cc4cnc5ccc(Cl)nn45)c3)cc2C(F)(F)F)CC1
active: SK-MEL-2 melanoma -46.1% | EKVX NSCLC -22% | SN12C renal 0.38% | UO-31 renal -11.5% | TK-10 renal 5.85% | ACHN renal 1.09% | CAKI-1 renal -13.6% | A498 renal -8.2% | CCRF-CEM leukemia 2.17% | MOLT-4 leukemia 3.14%

Fc1ccc2[nH]cc(-c3nc(-c4c[nH]c5ccncc45)cs3)c2c1
active: SK-MEL-2 melanoma -49.9% | EKVX NSCLC -45.7% | SN12C renal -49.8% | UO-31 renal -69.9% | TK-10 renal -37.4% | ACHN renal -78.2% | CAKI-1 renal -17.4% | CCRF-CEM leukemia -19.2% | MOLT-4 leukemia -32.6%
inactive: A498 renal 62.1%

O=[N+]([O-])c1cc(NS(=O)(=O)c2ccccc2)ccc1NS(=O)(=O)c1ccccc1
inactive: SK-MEL-2 melanoma 99.6% | EKVX NSCLC 119% | SN12C renal 90.4% | UO-31 renal 95.8% | TK-10 renal 112% | ACHN renal 91.4% | CAKI-1 renal 129% | A498 renal 115% | CCRF-CEM leukemia 96.3% | MOLT-4 leukemia 117%

CCOC(=O)C#Cc1c(C(=O)OCC)nnn1Cc1ccc(C(F)(F)F)cc1
inactive: SK-MEL-2 melanoma 97.1% | EKVX NSCLC 93.6% | SN12C renal 57.7% | A498 renal 104% | MOLT-4 leukemia 25.1%
active: UO-31 renal 1.49% | TK-10 renal 8.7% | ACHN renal -25.4% | CAKI-1 renal 0.164% | CCRF-CEM leukemia 8.84%

CCOC(=O)c1[nH]c2c(c1C)-c1[nH]c(=O)c(S(=O)(=O)c3ccccc3)cc1SC2
inactive: SK-MEL-2 melanoma 56.4% [100 µM] | SN12C renal 59.5% [100 µM] | UO-31 renal 54.2% [100 µM] | TK-10 renal 13.1% [100 µM] | ACHN renal 20.9% [100 µM] | CAKI-1 renal 16.2% [100 µM] | A498 renal 21.4% [100 µM] | CCRF-CEM leukemia 52.1% [100 µM] | MOLT-4 leukemia 57.3% [100 µM]
active: EKVX NSCLC 8.42% [100 µM]

CCN(CC)c1ccc(CNc2cc(C)nc3ccccc23)cc1
inactive: SK-MEL-2 melanoma 84.2% | EKVX NSCLC 42.6% | SN12C renal 75.4% | UO-31 renal 40% | TK-10 renal 67% | ACHN renal 64.6% | CAKI-1 renal 53.2% | A498 renal 52.5% | CCRF-CEM leukemia 70% | MOLT-4 leukemia 86.4%

COc1ccc(N2CCC(=S)NC2=S)cc1
inactive: SK-MEL-2 melanoma 115% | EKVX NSCLC 104% | SN12C renal 98% | UO-31 renal 84.3% | TK-10 renal 96% | ACHN renal 104% | CAKI-1 renal 85% | A498 renal 108% | CCRF-CEM leukemia 102% | MOLT-4 leukemia 98.9%

COc1ccc(CNc2c3ccccc3nc3ccccc23)c(OC)c1
active: A498 renal -11.5%
inactive: SK-MEL-2 melanoma 94% | EKVX NSCLC 51.1% | SN12C renal 31% | UO-31 renal 28% | TK-10 renal 54.4% | ACHN renal 25.8% | CAKI-1 renal 36.2% | CCRF-CEM leukemia 55.4% | MOLT-4 leukemia 18.5%
